# Measured values reported in PubChem BioAssay (NCATS).
# Inconclusive results are not listed. This is one part of the list. A call without a number means that no potency is given here. Active and inactive are the calls of the source. Unless noted, calls come from the whole dose curve; as a rule, active = well fitted curve in the direction sought with a large enough effect; inconclusive = small, poorly fitted or top-dose-only effect, or another doubt; inactive = no such curve, though single readings can be large; an effect the other way counts as inactive or inconclusive.
# Tests used:
# [1] = Validation screen for small molecules that induce genotoxicity in human embryonic kidney (HEK293T) cells expressing luciferase-tagged ELG1 (AID 493106)
# Method in brief: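 HEK293T cells expressing luciferase-tagged ELG1, 2,000 cells/well, exposed to compound 16 hr at 37 °C, 5% CO2. Luciferase read after ONE-Glo, 30 min at room temperature; increased signal indicates genetic stress.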
# [2] = qHTS for Inhibitors of Cell Surface uPA Generation: Validation Assay (AID 493164)
# Method in brief: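 RAW 264.7 cells (4000/well) were plated overnight, then exposed for 18 h at 37 C, 5% CO2 to compounds in a 7-point 1:5 titration (2.45 nM–38.3 uM final). Intracellular ATP was read by ATP-Lite luminescence.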
# [3] = biological target: Peptidyl-prolyl cis-trans isomerase NIMA-interacting 1 (Homo sapiens) (UniProt Q13526); test: qHTS Validation Assay to Find Inhibitors of Pin1 (AID 504536; active = well fitted inhibition curve with a large enough effect in the polarisation, with a control signal flat, not every such curve was filed as active; the % refers to the polarisation)
# Method in brief: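 Fluorescence polarization competition: compounds (titration) displace HiFluor-488-labeled Pin1-1b peptide from Pin1 (0.3 uM final) in pH 7.5 HEPES buffer with DTT, 10 min at room temperature; %Activity normalized to no-enzyme wells, curves fitted.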
# [4] = biological target: Phosphoglycerate kinase, glycosomal (Trypanosoma brucei brucei) (UniProt P07378); test: qHTS Validation Assay to Find Inhibitors of Phosphoglycerate Kinase (AID 504547)
# Method in brief: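 PGK activity was coupled to GAPDH (100nM final), which generates the unstable substrate 1,3-bisphosphoglycerate in-well. Reactions ran 60 minutes at room temperature in 100mM TEA pH 7.6, 5mM MgCl2, 0.01% Tween-20, then Kinase-Glo Plus luminescence was read.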
# [5] = biological target: phosphoglycerate mutase (Leishmania major) (UniProt Q4Q090); test: qHTS Validation Assay to Find Inhibitors of Phosphoglycerate Mutase (AID 504548);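 note: end-point luminescence from Kinase-GloPlus after the PGAM reaction; series mostly up to about 58 µM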
# Method in brief: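 L. major PGAM (1.25nM final) was added to substrate buffer and pinned compound, incubated 45 minutes at room temperature, then Kinase-GloPlus added; luminescence read after 10 minutes. Buffer: 100 mM TEA pH 7.6, 5 mM MgCl2, 0.01% Tween-20.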
# [6] = biological target: Glutaminase kidney isoform, mitochondrial (Homo sapiens) (UniProt O94925); test: qHTS for Inhibitors of Glutaminase (GLS): LOPAC Validation (AID 624146);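 note: glutamate product detected by oxidase and peroxidase coupled Amplex red fluorescence gain; series mostly up to about 46 µM; nearly all actives have a fitted effect of over 60% in size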
# Method in brief: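 hKGA in 45 mM KH2PO4 pH 8.2, 0.02% Tween-20 with pin-transferred compounds; 1 mM L-glutamine (stock) plus glutamate oxidase/HRP/Amplex Red coupling added. Fluorescence read initially and after 30 min at RT.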
# [7] = qHTS of Trypanosoma Brucei Inhibitors: LOPAC Validation (AID 624147)
# Method in brief: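 Glycolytic pyruvate kinase of T. brucei was incubated with substrate, test compound and 130 uM ADP for 45 minutes at room temperature. Luminescent Kinase-Glo Plus signal was measured after 10 minutes.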
# [8] = biological target: Glucagon-like peptide 1 receptor (Homo sapiens) (UniProt P43220); test: qHTS of GLP-1 Receptor Agonists: LOPAC Validation (AID 624148);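 note: higher luminescence signal means agonism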
# Method in brief: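 HEK293 cells stably co-expressing GLP-1R and a cAMP-responsive luciferase reporter, plated 12 hours before compound, then incubated 4-6 hr at 37 deg C. Luminescence read 12 min after detection reagent.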
# [9] = qHTS of Nrf2 Activators: LOPAC Validation (AID 624149)
# Method in brief: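 AREc32_Fluc cells, 1000/well in OPTI-MEM with 5% FBS, grown overnight, then exposed to compounds for 24 hr at 37 deg C, 5% CO2. ARE-driven firefly luciferase read by Steady-Glo luminescence after 30 min at RT.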
# [10] = HTS Assay for Allosteric Antagonists of the Human D2 Dopamine Receptor: Hit Validation in HTRF (AID 624455);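 note: stable D1 dopamine receptor cell line scored for blocking the D1 response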
# Method in brief: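 Hit validation in cells stably expressing the D1 dopamine receptor, run in HTRF format. Compounds were tested for their ability to inhibit the D1-mediated response.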
# [11] = biological target: DNA polymerase iota (Homo sapiens) (UniProt Q9UNA4); test: qHTS for Inhibitors of Polymerase Iota: Confirmatory Assay for Cherry-picked Compounds (AID 720496); settings: Pol iota primer extension, TAMRA/BHQ fluorescence; note: potency is the fitted concentration of half-maximal effect
# Method in brief: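 Step 1: 10 nM Pol iota with compound, 15 min, room temperature. Step 2: 50 nM final quenched DNA substrate added. Step 3: fluorescence (ex 525, em 598 nm) read at 0 and after 10 min.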
# [12] = biological target: Bifunctional 3'-5' exonuclease/ATP-dependent helicase WRN (Homo sapiens) (UniProt Q14191); test: qHTS for Inhibitors of WRN Helicase: Confirmatory Assay for Cherry-picked Compounds. (AID 720497); settings: WRN helicase DNA unwinding, fluorescence kinetic; note: potency is the fitted concentration of half-maximal effect; nearly all actives have a fitted effect of over 65% in size
# Method in brief: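 Kinetic fluorescence helicase read-out (525 nm excitation, 598 nm emission) on a forked duplex substrate at 100 nM with 2 mM ATP. Enzyme: 20 nM WRN, exposed to compound for 15 min at room temperature. Responses normalized to buffer-only and positive-control wells.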
# [13] = qHTS for Inhibitors of WRN Helicase: Thiazole Orange DNA Binding Counterscreen (AID 720499);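 note: drop in dye fluorescence marks compound binding to DNA; nearly all actives have a fitted effect of over 60% in size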
# Method in brief: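 Readout: ThO fluorescence, ex 480 nm/em 530 nm. Mix: 50 nM unlabeled DNA, 100 nM ThO. Compounds pintooled in, 15 min RT before reading.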
# [14] = biological target: RecQ-like DNA helicase BLM (Homo sapiens) (UniProt P54132); test: qHTS for Inhibitors of WRN Helicase: BLM Helicase Counterscreen for WRN Inhibitors (AID 720503); settings: Recombinant BLM helicase DNA unwinding, red fluorescence; note: potency is the fitted concentration of half-maximal effect; nearly all actives have a fitted effect of over 60% in size
# Method in brief: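 Reactions were started with 100 nM DNA substrate and 2 mM ATP (final) after compound and 1 nM BLM stood 15 min at room temperature in Tris-HCl pH 8.0 buffer with NaCl, MgCl2, DTT and Tween-20. Two red-fluorescence reads 15 min apart were normalized against DMSO and no-enzyme wells.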
# Sequence of Glutaminase kidney isoform, mitochondrial (Homo sapiens) (O94925 whole entry, looked up, canonical isoform): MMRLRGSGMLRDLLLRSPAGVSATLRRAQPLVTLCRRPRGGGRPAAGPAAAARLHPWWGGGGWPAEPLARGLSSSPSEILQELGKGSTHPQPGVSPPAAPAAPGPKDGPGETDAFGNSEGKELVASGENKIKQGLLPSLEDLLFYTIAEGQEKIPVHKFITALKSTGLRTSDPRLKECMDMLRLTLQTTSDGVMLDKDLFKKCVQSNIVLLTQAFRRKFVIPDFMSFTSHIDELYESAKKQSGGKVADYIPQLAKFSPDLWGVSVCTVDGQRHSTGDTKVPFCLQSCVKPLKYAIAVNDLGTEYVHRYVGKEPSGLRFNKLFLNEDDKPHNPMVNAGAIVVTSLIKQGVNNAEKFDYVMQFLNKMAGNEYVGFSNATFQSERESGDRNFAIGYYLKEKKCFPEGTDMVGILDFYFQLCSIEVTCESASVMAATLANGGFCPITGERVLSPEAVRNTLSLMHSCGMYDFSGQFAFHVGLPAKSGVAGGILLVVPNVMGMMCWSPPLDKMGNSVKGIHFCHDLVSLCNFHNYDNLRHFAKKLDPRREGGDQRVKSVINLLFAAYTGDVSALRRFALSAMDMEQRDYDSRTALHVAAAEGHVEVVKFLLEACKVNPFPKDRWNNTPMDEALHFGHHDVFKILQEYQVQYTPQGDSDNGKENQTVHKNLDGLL
# Sequence of DNA polymerase iota (Homo sapiens) (Q9UNA4 whole entry, looked up): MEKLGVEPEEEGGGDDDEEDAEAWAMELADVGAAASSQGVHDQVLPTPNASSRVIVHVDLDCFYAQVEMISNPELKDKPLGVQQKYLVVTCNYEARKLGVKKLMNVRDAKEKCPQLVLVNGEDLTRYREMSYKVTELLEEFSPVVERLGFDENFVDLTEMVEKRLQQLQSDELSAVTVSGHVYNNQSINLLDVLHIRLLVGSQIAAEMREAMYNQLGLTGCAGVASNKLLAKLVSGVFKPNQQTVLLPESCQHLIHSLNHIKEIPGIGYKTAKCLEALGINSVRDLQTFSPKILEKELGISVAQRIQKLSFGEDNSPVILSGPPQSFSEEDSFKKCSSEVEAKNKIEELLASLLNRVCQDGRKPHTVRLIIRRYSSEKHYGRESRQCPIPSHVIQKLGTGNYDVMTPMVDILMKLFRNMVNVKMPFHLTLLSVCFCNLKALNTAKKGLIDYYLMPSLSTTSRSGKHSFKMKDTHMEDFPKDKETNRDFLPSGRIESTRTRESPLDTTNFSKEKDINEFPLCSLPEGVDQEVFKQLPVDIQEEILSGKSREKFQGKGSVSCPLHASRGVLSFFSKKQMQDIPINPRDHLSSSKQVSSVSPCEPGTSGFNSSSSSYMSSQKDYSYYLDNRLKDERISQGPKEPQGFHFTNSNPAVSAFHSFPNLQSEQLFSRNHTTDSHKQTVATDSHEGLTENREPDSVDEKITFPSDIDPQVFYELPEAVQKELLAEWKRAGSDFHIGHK
# Sequence of Bifunctional 3'-5' exonuclease/ATP-dependent helicase WRN (Homo sapiens) (Q14191 whole entry, looked up): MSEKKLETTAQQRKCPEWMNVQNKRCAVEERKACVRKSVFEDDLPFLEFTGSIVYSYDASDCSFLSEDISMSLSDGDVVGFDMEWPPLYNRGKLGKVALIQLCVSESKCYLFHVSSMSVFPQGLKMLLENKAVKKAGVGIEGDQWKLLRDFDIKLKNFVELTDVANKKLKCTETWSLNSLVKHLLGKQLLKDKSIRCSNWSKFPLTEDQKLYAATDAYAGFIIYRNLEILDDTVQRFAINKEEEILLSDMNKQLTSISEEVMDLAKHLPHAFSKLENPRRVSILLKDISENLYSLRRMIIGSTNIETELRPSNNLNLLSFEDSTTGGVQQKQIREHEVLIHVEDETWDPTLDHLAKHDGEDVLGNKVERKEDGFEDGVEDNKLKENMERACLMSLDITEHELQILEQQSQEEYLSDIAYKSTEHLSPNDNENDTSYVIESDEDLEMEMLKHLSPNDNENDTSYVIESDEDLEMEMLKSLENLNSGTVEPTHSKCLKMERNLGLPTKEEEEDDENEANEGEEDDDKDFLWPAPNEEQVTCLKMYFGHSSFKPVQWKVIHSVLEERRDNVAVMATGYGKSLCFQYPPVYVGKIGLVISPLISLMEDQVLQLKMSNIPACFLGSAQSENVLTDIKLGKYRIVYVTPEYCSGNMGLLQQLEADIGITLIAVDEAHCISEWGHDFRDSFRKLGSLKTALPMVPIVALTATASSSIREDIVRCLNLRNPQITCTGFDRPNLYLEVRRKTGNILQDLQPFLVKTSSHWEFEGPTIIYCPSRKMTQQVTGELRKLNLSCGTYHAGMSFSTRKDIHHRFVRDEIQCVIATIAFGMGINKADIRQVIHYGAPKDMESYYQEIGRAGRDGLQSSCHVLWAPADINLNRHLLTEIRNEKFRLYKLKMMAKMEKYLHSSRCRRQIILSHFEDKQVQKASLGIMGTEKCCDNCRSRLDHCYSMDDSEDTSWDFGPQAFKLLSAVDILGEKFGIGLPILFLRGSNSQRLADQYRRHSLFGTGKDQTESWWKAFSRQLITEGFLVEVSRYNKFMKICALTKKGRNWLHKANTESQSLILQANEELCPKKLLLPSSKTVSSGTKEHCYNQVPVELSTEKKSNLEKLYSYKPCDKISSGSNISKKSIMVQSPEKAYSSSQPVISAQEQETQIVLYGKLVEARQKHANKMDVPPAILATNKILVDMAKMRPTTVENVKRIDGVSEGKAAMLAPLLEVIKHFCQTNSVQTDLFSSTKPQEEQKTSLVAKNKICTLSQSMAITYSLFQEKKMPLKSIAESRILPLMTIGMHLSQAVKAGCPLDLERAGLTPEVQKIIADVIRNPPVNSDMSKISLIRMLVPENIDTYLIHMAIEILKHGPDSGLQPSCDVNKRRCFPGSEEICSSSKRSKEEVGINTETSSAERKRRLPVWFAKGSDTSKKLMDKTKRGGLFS
# Sequence of RecQ-like DNA helicase BLM (Homo sapiens) (P54132 whole entry, looked up): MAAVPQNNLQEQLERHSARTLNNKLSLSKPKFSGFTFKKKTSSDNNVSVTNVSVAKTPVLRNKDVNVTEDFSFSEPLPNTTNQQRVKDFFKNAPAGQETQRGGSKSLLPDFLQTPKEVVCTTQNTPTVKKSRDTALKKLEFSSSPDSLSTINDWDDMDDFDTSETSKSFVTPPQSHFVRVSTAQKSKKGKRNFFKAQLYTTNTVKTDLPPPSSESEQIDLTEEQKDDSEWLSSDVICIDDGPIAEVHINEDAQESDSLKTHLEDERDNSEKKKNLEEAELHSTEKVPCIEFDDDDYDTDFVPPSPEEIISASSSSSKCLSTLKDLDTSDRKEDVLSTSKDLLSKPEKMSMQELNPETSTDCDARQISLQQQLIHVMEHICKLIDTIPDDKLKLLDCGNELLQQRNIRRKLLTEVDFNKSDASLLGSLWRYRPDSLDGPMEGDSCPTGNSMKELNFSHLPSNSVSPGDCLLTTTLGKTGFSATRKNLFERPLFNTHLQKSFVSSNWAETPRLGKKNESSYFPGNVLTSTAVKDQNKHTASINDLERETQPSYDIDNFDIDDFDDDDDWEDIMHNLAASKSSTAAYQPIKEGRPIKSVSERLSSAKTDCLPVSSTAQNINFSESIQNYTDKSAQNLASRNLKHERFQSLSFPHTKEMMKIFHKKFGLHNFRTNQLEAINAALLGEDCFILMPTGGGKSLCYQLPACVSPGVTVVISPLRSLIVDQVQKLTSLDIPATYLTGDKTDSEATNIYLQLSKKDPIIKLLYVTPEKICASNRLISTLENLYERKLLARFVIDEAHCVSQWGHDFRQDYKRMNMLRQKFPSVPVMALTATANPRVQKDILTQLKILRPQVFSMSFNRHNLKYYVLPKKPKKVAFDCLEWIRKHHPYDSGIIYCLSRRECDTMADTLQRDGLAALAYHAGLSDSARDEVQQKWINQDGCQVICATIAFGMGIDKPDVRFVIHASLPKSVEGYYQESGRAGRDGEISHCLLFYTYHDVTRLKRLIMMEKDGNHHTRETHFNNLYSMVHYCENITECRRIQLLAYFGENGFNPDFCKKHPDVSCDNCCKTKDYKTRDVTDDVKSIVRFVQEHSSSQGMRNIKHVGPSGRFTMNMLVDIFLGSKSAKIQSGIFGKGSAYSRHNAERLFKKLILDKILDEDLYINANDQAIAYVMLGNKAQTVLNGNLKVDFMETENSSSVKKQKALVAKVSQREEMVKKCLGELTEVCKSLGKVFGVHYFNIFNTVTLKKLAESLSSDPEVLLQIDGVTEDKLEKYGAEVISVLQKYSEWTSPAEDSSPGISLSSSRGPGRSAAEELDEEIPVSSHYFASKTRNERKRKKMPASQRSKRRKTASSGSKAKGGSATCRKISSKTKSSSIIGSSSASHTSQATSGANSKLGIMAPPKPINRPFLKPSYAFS
# Sequence of Peptidyl-prolyl cis-trans isomerase NIMA-interacting 1 (Homo sapiens) (Q13526 whole entry, looked up): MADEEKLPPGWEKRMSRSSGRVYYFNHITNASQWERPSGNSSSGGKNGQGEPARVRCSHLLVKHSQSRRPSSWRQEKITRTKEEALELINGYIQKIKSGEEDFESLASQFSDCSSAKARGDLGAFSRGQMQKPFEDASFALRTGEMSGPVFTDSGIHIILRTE
# Sequence of phosphoglycerate mutase (Leishmania major) (Q4Q090 1-553): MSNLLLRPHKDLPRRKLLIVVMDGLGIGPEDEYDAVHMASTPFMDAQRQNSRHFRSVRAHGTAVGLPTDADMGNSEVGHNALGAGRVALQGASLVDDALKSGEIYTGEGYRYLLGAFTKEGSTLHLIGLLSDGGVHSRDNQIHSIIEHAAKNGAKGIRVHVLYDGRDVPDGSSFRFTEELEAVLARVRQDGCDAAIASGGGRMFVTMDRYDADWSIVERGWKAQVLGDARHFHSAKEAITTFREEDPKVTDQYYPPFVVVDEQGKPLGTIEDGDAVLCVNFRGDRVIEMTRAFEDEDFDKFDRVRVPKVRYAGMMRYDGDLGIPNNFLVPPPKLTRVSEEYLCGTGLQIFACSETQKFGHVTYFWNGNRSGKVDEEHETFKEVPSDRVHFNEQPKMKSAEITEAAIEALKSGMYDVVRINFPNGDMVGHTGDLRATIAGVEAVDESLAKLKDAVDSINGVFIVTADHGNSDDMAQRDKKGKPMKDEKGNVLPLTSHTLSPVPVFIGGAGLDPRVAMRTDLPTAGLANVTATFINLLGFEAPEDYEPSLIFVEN
Structure (SMILES),outcome [1],outcome [2],outcome [3],outcome [4],outcome [5],outcome [6],outcome [7],outcome [8],outcome [9],outcome [10],Potency [11],Potency [12],outcome [13],Potency [14]
CC[C@@H](CO)Nc1nc(NCc2ccccc2)c2ncn(C(C)C)c2n1,inactive,inactive,inactive,inactive,inactive,inactive,inactive,inactive,inactive,inactive,–,–,–,–
N#Cc1ccccc1CN1C(=O)S/C(=C/c2cccn2-c2cccc(C(=O)O)c2)C1=O,–,–,–,–,–,–,–,–,–,–,67 µM (active),21.5 µM (active),inactive,17.1 µM (active)
